PD-1 reversal – activators reversing PD-1 mediated T-cell inhibition | activation, % (concentration not given with the values) | primary human CD4 T cells, PD-L1 beads, CellTiter-Glo 96 h | 29,000 tested, under 10 active; call rule not given here
ROS inducer – raises reactive oxygen species in U2OS cancer cells | U2OS ROS induction, H2DCF-DA fluorescence | ROS induction (% of piperlongumine), % at 10 µM | 2% of 46,000 active | AID 624156; in the data active means ROS induction above about 79%, passing the limit was not always enough; inconclusive means no clear call, values can overlap the other calls
Of the large screens only hits and unclear results are named; the others gave an inactive call. The entries come from a sample that favours hits as a whole.

COc1ccc(CCNC(=O)[C@@]2(Sc3ccc(C)cc3)CC(=O)N(C3CCCCC3)[C@@H]2c2ccc(CO)cc2I)cc1	ROS inducer 160 (no result: PD-1 reversal)
COc1cc(OC)c2c(=O)c(O)c(-c3ccc(OC)c(OC)c3)oc2c1	ROS inducer 83 (no result: PD-1 reversal)
Cn1c(SCC(=O)Nc2ccc(C(N)=O)cc2)nnc1-c1ccccn1	none
O=C(c1ccc(Br)cc1)c1cc2c(cc1Br)OCCCO2	ROS inducer 131
CC(C)(C)c1ccc(-c2nnc(SCC(=O)Nc3ccccc3[N+](=O)[O-])o2)cc1	none
CCOC(=O)c1cnc2c(ccc3ccccc32)c1NCC(C)C	none (no result: PD-1 reversal)
CCN(CC)c1cc(-c2cccs2)nc(SCC(=O)c2cccs2)c1C#N	ROS inducer 220
COc1ccc(-c2c(C)nn3c(N4CCC(C)CC4)cc(C)nc23)cc1OC	ROS inducer 93 (no result: PD-1 reversal)
O=C(N/N=C/c1cccs1)c1ccccc1O	none (no result: PD-1 reversal)
COc1ccc(/C=C2\CCc3ccccc3C2=O)cc1Cn1cccn1	none (no result: PD-1 reversal)
CCOC(=O)c1c(CSc2nc(C)ccc2C#N)oc2ccc(OC(C)=O)cc12	ROS inducer 154
CCCNC(=O)[C@@]1(Sc2ccc(C)cc2)CC(=O)N(C2CCCCC2)[C@@H]1c1ccc(CO)cc1I	ROS inducer 162 (no result: PD-1 reversal)
CCCc1nc(SCC(=O)c2ccc(Cl)cc2)nc(OC(=O)N(CC)CC)c1C	none (no result: PD-1 reversal)
C[C@@H]1CN([C@H](C)CO)C(=O)Cc2cc(NC(=O)NC3CCCCC3)ccc2O[C@@H]1CN(C)Cc1ccc(Oc2ccccc2)cc1	ROS inducer 131
COc1cc2oc(-c3ccccc3)cc(=O)c2c(O)c1OC	none
C=CCNC(=O)c1cc2c(=O)n3ccccc3nc2n(CCC)c1=N	none (no result: PD-1 reversal)
COc1ccc2nc3c(cc2c1)c(=O)n(C)c(=O)n3C	none
COC(=O)c1ccc(CSc2nc(-c3cccs3)cc(C(F)(F)F)n2)cc1	none
O=C(O)c1cc(-c2ccccc2)nc2ccccc12	none
COc1ccc(-c2cc(-c3ccccc3)nc(SCC(=O)N3CCCCC3)c2C#N)cc1	none (no result: PD-1 reversal)
COC(=O)COc1ccc2c(=O)c(Oc3ccc(OC)cc3)coc2c1	none (no result: PD-1 reversal)
C[C@@H]1CCCCO[C@@H](CN(C)S(=O)(=O)c2ccc(Cl)cc2)[C@@H](C)CN([C@H](C)CO)C(=O)c2cc(NS(=O)(=O)c3ccc(F)cc3)ccc2O1	ROS inducer 118 (no result: PD-1 reversal)
CCOc1ccc(NC(=O)CCS(=O)(=O)c2ccc3c(c2)OCC(=O)N3)cc1	none (no result: PD-1 reversal)
CC(C)OC(=O)CSc1nc(-c2cccs2)cc(C(F)(F)F)c1C#N	none
C=C(CO)C(=O)O[C@H]1C[C@H]2C(=C)C[C@H](OC(=O)C(=C)CO)[C@H]3C(=C)C(=O)O[C@@H]3[C@H]2C1=C	ROS inducer 115
COc1ccc(-c2cc(-c3ccccc3)c(C#N)c(SCS(=O)Cc3ccccc3)n2)cc1 (centres undefined)	ROS inducer 87 (no result: PD-1 reversal)
C=CCNC(=O)[C@@H]1[C@H]2C(=O)O[C@H](c3ccccc3)[C@H](c3ccccc3)N2[C@H](c2ccccc2OCCO)[C@@]12C(=O)N(C(=O)OCCOC)c1ccc(C#CC3(O)CCCCCC3)cc12	ROS inducer 98 (no result: PD-1 reversal)
O=C1O[C@@H](c2ccccc2)[C@@H](c2ccccc2)N2[C@@H](c3ccc(OCCO)cc3)[C@]3(C(=O)Nc4ccc(C#CCCO)cc43)[C@@H](C(=O)N3CCCCCCC3)[C@H]12	none (no result: PD-1 reversal)
O=C(Cn1cnc2ccccc2c1=O)Nc1ccccc1Cl	none
COc1cc(C)c(Br)cc1S(=O)(=O)NCCN1CCOCC1	ROS inducer 142
CCOC(=O)c1c(NC(=O)CSc2nc3ccccc3c(=O)[nH]2)sc2c1CCCC2	none
Cc1cc(NC(=O)c2ccc(N)cc2)c(N)cc1N	none
CN(C)c1ccc(-c2nc3ccc4ccccc4c3c3c2CCC3)cc1	none
Cc1c(NC2CS(=O)(=O)CC2O)c(=O)n(-c2ccccc2)n1C (centres undefined)	none
CCn1c(SCc2nc3ccccc3c(=O)[nH]2)nnc1-c1ccc(Cl)cc1	none
O=C(NCCCc1nc2ccccc2n1CCCOc1ccccc1)c1ccco1	none (no result: PD-1 reversal)
C[C@H](CO)N1C[C@H](C)[C@H](CN(C)Cc2ccccc2)Oc2ccc(NC(=O)Nc3cccc4ccccc34)cc2CC1=O	none
COc1cc2c(cc1OC)CN(C(=O)[C@H]1[C@@H]3C(=O)O[C@@H](c4ccccc4)[C@@H](c4ccccc4)N3[C@@H](c3ccc(OCCO)cc3)[C@]13C(=O)Nc1ccc(C#CC4=CCCCC4)cc13)CC2	none (no result: PD-1 reversal)
FC(F)(F)c1nnc2n1Nc1nc3ccccc3nc1S2	ROS inducer 704 (no result: PD-1 reversal)
CS/C(NC1CCCCC1)=C(/C#N)S(=O)(=O)c1ccc(Cl)cc1	none
CCOc1ccc(N/C(N)=N/c2nc(C(F)(F)F)cc(C(F)(F)F)n2)cc1	none (no result: PD-1 reversal)
C/C(=N\O)C12CC3(C)CC(C)(CC(C)(C3)C1)C2	none
COc1ccc(NC(=O)N(C)C[C@H]2Oc3ccc(NC(=O)c4ccncc4)cc3CC(=O)N([C@@H](C)CO)C[C@@H]2C)cc1	none
COc1ccc(NC(=O)N(C)C[C@@H]2Oc3ccc(NC(=O)c4ccncc4)cc3CC(=O)N([C@H](C)CO)C[C@H]2C)cc1	ROS inducer 94
CC(=O)O[C@H]1[C@H](Oc2ccccc2COC(=O)C2(O)C=CCCC2=O)O[C@H](CO)[C@@H](O)[C@@H]1O (some centres undefined)	none
COc1ccccc1CN1C(=O)c2ccccc2[C@@]2(Cc3ccccc3N(C(C)C)C2=O)[C@@H]1c1ccc(CO)cc1	none (no result: PD-1 reversal)
COc1ccc(NC(=O)N(C)C[C@@H]2Oc3ccc(NC(=O)NC(C)C)cc3CC(=O)N([C@H](C)CO)C[C@H]2C)cc1	ROS inducer 110 (no result: PD-1 reversal)
CCCCc1nc(OCC(=O)c2ccccc2)c(C#N)c2c1COC(C)(C)C2	none (no result: PD-1 reversal)
C/C=C1/[C@H](O[C@@H]2O[C@H](CO)[C@@H](O)[C@H](O)[C@H]2O)OC=C(C(=O)OC)[C@H]1CC(=O)OCCc1ccc(O)cc1	none
S=C(Nc1ccccc1)N1CCN(c2ccc3nnc(-c4ccccc4)n3n2)CC1	ROS inducer 240 (no result: PD-1 reversal)
O=C(O)COc1ccc(NC(=O)c2cccc(I)c2)cc1	none
Cc1ccc(-c2cc(C(F)(F)F)n3nc(C(=O)Nc4ccn(Cc5ccccc5)n4)cc3n2)cc1C	none (no result: PD-1 reversal)
CSCCC(C(=O)O)N1C(=O)/C(=C/c2cccnc2)SC1=S (centres undefined)	none (no result: PD-1 reversal)
C[C@H](CO)N1C[C@H](C)[C@@H](CN(C)Cc2ccc(Oc3ccccc3)cc2)Oc2ccc(NC(=O)NC3CCCCC3)cc2C1=O	ROS inducer 87
COc1ccc(Cl)cc1NC(=O)c1ccccc1N(Cc1ccccc1)S(C)(=O)=O	none
CC(NC(=O)C1CCN(C(=O)N(C)C)CC1)c1ccccc1 (centres undefined)	none (no result: PD-1 reversal)
S=C(Nc1ccccc1)N1CCC(c2ccccc2)=N1	none (no result: PD-1 reversal)
O=C(CSc1nnnn1-c1ccccc1)Nc1cc(Cl)c(Cl)cc1Cl	none
Cc1ccc(C(=O)O)cc1S(=O)(=O)N(CCO)CCO	none
CCCc1nnc2n1N=C(c1ccc(Br)cc1)CS2	none (no result: PD-1 reversal)
NC1=NC(=O)/C(=C/c2ccc(I)o2)S1	ROS inducer 141 (no result: PD-1 reversal)
O=S(=O)(C1=CC23CCCC2(C=C(S(=O)(=O)c2ccc(Cl)cc2)C3)C1)c1ccc(Cl)cc1 (centres undefined)	ROS inducer 81
COc1cc2c(cc1OC)CN(C(=O)[C@@H]1[C@H]3C(=O)O[C@H](c4ccccc4)[C@H](c4ccccc4)N3[C@H](c3ccc(OCCO)cc3)[C@@]13C(=O)Nc1ccccc13)CC2	ROS inducer 98 (no result: PD-1 reversal)
CCOc1cc(C)c(S(=O)(=O)NCCN2CCOCC2)cc1C	none
COc1ccc(-c2nc3ccc4ccccc4c3c3c2CCC3)cc1	ROS inducer 138
C[C@H]1CN([C@@H](C)CO)C(=O)Cc2cc(NC(=O)Nc3cccc4ccccc34)ccc2O[C@@H]1CN(C)Cc1ccc(-c2ccccc2)cc1	ROS inducer 132
COC(=O)c1cc(O)cc(OC)c1C(=O)c1c(O)cc(C)cc1O	ROS inducer 94
COc1cc(C(F)(F)F)cc(C(F)(F)F)c1C(=O)N1CCC(C(=O)c2ccc(Cl)cc2)CC1	none (no result: PD-1 reversal)

High-throughput results (PubChem BioAssay)
